Inconclusive results are not listed. Activity calls are given as the source filed them.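 The calls were made as follows, unless noted: active = cell viability at or below a set limit in both duplicate runs, the limit being the all-compound median minus 4 SD (cut at about 23% in these data, passing the limit was not always enough); inconclusive = no clear call, values can overlap the other calls; inactive = the rest.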
What was measured:
[1] = reducers of endogenous Her2 protein level, primary screen, SKBR3 breast tumor cells, AlphaScreen, ATP viability (AID 461;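 active = Her2 level under about 52% in both replicate screens, with viability over 70% of control, limit read from the data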;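 as to Her2 level: lower value means less Her2 protein in the cells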;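 as to viability: percent of carrier control wells set as 100% viability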); conditions: 18-24 h, measured here: SKBR3 viability, ATP luminescence, at 10 µM
[2] = biological target: Receptor tyrosine-protein kinase erbB-2 (Homo sapiens) (UniProt P04626); assay: as above; conditions: 18-24 h, at 10 µM, stronger effect = lower value
[3] = SK-BR-3 cell growth inhibitors, pilot screen, 24 h, human (AID 572;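 active = viability at or below 10% of carrier control in both of two separate runs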;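 also: compound exposure lasted between 18 and 24 h rather than exactly 24 h; 100% = carrier-treated control wells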); conditions: SK-BR-3 viability, CellTiter-Glo luminescence, at 10 µM, stronger effect = lower value
[4] = HUVEC growth inhibition – cell-based, human, primary screen (AID 575;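 active = viability at or below 30% in both replicate assays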;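 also: 100% = median of untreated cell wells with 0.1% DMSO on each plate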); conditions: HUVEC proliferation, CellTiter-Glo luminescence, 72 h; at 10 µM; stronger effect = lower value
[5] = growth inhibitors of H69AR lung tumor, primary screen, human, duplicate replicates (AID 580;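 active = viability at or under a set limit in both replicates, limit being median viability minus 3 SD, cut at about 48% in these data, passing the limit was not always enough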;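 also: 100% = mean luminescence of untreated wells and 0% = no signal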); conditions: H69AR lung tumor cells viability, ATP luminescence, 72 h; at 10 µM; stronger effect = lower value
[6] = reversal of MRP1-mediated doxorubicin resistance, pilot screen, H69AR cells, doxorubicin co-treatment (AID 601;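 active = viability loss from added drug above about 55%, and viability with drug at most 40%, in both replicates, limit read from the data, passing the limit was not always enough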); conditions: CellTiter-Glo, 72 h, at 10 µM; for differential viability (reversal): stronger effect = higher value
[7] = 384-well plate pilot, post-Golgi transport modulator project, inhibition of yeast transport mutant growth (AID 636; in the data active = inhibition above about 31%); conditions: absorbance 615 nm, about 18 h, stronger effect = higher value
[8] = growth suppression of yeast trafficking mutant, preliminary HTS, modulators of trafficking downstream of Golgi apparatus project, 1536-format plate, OD 615 nm (AID 637; in the data active = inhibition above about 30%); conditions: yeast transport mutant growth, absorbance 615 nm, 18 h; stronger effect = higher value
[9] = OD615 S. cerevisiae growth inhibition, permissive medium, pilot counter-assay, permissive growth control for S. cerevisiae lifespan shortening project (AID 705;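 active = growth inhibition above 25% in both replicates, a cutoff set 3 SD above the mean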); conditions: OD615, 24 h, at 10 µM, stronger effect = higher value
[10] = Restrictive medium S. cerevisiae growth inhibition, OD615, pilot screen of yeast lifespan reduction project, restrictive growth control (AID 706;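 active = growth inhibition above a set limit, 3 SD over mean compound inhibition, in both replicates, cut at about 43% in these data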;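 also: modified DeaD lifespan yeast strain shifted to restrictive glucose medium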); conditions: OD615, 48 h, at 10 µM, stronger effect = higher value
[11] = viability gain of MRP-1-high H69AR cells under doxorubicin, pilot screen, MRP-1 activator project, CellTiter-Glo, duplicate (AID 807;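 active = viability increase at or above a cutoff of the median across tested compounds plus 3 SD, cut at about 8.5% in these data, passing the limit was not always enough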;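 also: compound pretreatment 18-22 h then 72 h combined with doxorubicin; 0% = doxorubicin alone and 100% = vehicle without doxorubicin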); conditions: H69AR viability with doxorubicin, CellTiter-Glo luminescence; at 10 µM; stronger effect = higher value
[12] = growth suppression of beta-catenin knockout HCT116, pilot screen, human colon tumor cells (AID 823); conditions: CellTiter-Glo, 60 h, at 10 µM, stronger effect = lower value;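 also: 0% = wells killed by 20 µM Hyamine and 100% = untreated DMSO cell wells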
[13] = growth suppression of PTEN-deleted HCT116, pilot screen, cell-based, HCT116 clonal line, CellTiter-Glo (AID 824;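 active = viability at or below 27.92% in each of two runs, the all-compound median minus 4 SD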;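 also: 0% = 20 µM Hyamine control and 100% = vehicle cell control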); conditions: 60 h, at 10 µM, stronger effect = lower value
[14] = inhibitors of the yeast RAM network, pilot screen, dse1pr::URA3 reporter, 5-FOA selection (AID 869;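 active = inhibition over a set limit, the all-compound mean plus 3 SD, in both replicate runs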;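 also: 0% = DMSO wells with no growth and 100% = 10 µM 1-NA-PP1 with full growth; RAM network block rescues cells from 5-FOA so hits raise OD615 growth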); conditions: S. cerevisiae dse1pr::URA3 5-FOA growth, OD615, 2 d; at 10 µM; stronger effect = higher value; strain carries analog-sensitive mutant Cbk1 kinase
[15] = RAM signaling pathway blockade in yeast – S. cerevisiae, Pdr1DBD-CYC8 efflux-inhibited sensitized strain, primary screen (AID 1298;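 active = RAM network inhibition above 8.4% in each of two replicates, 3 SD over the compound average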;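 also: 0% = DMSO untreated cells without growth and 100% = 10 µM 1-NA-PP1 full growth; higher means more yeast growth rescued from 5-FOA killing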); conditions: S. cerevisiae cbk1-as DSE1-URA3 strain, 5-FOA growth OD615, 2 d; at 50 µM; stronger effect = higher value
[16] = H69AR cells + 2 uM doxorubicin, measured here: viability with 2 uM doxorubicin, stronger effect = lower value
[17] = H69AR cells, compound alone cytotoxicity

Sequence of Receptor tyrosine-protein kinase erbB-2 (Homo sapiens) (P04626 whole entry, looked up): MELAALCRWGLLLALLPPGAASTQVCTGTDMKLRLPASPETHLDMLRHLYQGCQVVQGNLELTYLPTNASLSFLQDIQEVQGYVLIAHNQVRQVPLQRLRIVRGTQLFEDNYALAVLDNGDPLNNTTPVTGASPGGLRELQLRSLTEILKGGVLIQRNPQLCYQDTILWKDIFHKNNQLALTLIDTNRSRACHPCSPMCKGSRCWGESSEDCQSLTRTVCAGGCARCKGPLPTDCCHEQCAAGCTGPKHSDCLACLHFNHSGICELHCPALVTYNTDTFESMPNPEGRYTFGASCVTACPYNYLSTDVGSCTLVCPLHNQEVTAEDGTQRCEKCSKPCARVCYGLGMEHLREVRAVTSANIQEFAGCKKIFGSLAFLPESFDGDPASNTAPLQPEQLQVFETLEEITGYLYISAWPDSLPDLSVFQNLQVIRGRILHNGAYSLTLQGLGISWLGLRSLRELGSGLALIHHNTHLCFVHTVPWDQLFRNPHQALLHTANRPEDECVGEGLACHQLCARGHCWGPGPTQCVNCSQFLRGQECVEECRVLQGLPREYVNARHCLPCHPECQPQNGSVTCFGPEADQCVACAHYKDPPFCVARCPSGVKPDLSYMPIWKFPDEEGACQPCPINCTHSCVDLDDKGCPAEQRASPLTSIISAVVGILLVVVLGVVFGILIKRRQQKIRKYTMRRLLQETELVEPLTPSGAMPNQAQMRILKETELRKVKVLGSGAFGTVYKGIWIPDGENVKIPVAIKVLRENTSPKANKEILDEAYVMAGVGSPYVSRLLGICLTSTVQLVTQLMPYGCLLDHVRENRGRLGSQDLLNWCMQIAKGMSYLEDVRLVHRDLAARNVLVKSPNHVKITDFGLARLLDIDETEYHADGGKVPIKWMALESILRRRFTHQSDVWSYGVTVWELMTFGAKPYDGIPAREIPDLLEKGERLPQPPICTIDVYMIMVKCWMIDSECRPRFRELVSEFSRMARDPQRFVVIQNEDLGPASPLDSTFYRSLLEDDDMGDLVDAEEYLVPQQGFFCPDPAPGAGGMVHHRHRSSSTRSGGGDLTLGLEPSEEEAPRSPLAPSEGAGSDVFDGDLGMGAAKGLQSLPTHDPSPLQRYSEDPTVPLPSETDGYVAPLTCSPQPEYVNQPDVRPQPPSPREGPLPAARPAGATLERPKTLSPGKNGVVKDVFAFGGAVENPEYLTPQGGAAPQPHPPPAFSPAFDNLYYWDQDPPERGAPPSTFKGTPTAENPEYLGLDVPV

COC(=O)CSc1nnc(-c2ccncc2)o1
95%: viability [6, 17]
87%: viability [6, 16]
116%: viability [1]
inactive: Her2 level [2] 127% | viability [3] 116% | viability [4] 105% | viability [5] 95% | differential viability (reversal) ([6]; H69AR cells + 2 uM doxorubicin) 7.96% | inhibition [7] -3.25% | inhibition [8] -7.33% | growth inhibition [9] -2.71% | growth inhibition [10] -17.9% | viability increase [11] -2.71% | viability [12] 93.2% | viability [13] 94.2% | inhibition [14] 0.9% | RAM network inhibition [15] 0.67%

O=C(C(Cc1ccccc1)n1cccc1)N1CCCCCC1 (stereo not given)
95.6%: viability [6, 17]
99%: viability [1]
inactive: Her2 level [2] 102% | viability [3] 99% | viability [4] 87.6% | viability [5] 95.6% | differential viability (reversal) ([6]; H69AR cells + 2 uM doxorubicin) 11.2% | inhibition [7] -0.13% | inhibition [8] -6.89% | growth inhibition [9] -11.2% | growth inhibition [10] -7.42% | viability increase [11] -2.42% | viability [12] 95.3% | viability [13] 88% | inhibition [14] 1.68% | RAM network inhibition [15] 2.67%
84.4%: viability [6, 16]

CCOC(=O)C(CC)Sc1ncnc2nc[nH]c12 (stereo not given)
104%: viability [1]
88.2%: viability [6, 16]
101%: viability [6, 17]
inactive: Her2 level [2] 106% | viability [3] 104% | viability [4] 103% | viability [5] 101% | differential viability (reversal) ([6]; H69AR cells + 2 uM doxorubicin) 13% | inhibition [7] 0.13% | inhibition [8] -7.27% | growth inhibition [9] -11% | growth inhibition [10] -11.7% | viability increase [11] -1.92% | viability [12] 97.5% | viability [13] 91.9% | inhibition [14] 1.79% | RAM network inhibition [15] 2.41%

Cc1nc2c(-c3ccccc3)c(C)nn2c(C)c1CCC(=O)NCc1ccco1
76.6%: viability [6, 16]
90.8%: viability [6, 17]
101%: viability [1]
inactive: Her2 level [2] 100% | viability [3] 101% | viability [4] 88.2% | viability [5] 90.8% | differential viability (reversal) ([6]; H69AR cells + 2 uM doxorubicin) 14.2% | inhibition [7] -0.9% | inhibition [8] -2.5% | growth inhibition [9] -4.98% | growth inhibition [10] 5.46% | viability increase [11] -3.51% | viability [12] 98.9% | viability [13] 101% | inhibition [14] 1.4% | RAM network inhibition [15] 5.36%

COc1cccc(-n2c(SCC(=O)Nc3cc(C)on3)nc3c([nH]c4ccccc43)c2=O)c1
82.6%: viability [6, 16]
76%: viability [1]
66.4%: viability [6, 17]
inactive: Her2 level [2] 90.5% | viability [3] 76% | viability [4] 61.5% | viability [5] 66.4% | differential viability (reversal) ([6]; H69AR cells + 2 uM doxorubicin) -16.2% | inhibition [7] -4.53% | inhibition [8] -0.67% | growth inhibition [9] -3.05% | growth inhibition [10] -0.53% | viability increase [11] -4.78% | viability [12] 82% | viability [13] 73.8% | inhibition [14] 2.33% | RAM network inhibition [15] 1.62%

O=C(Cn1nc(Cc2ccncc2)c2ccccc2c1=O)N1CCc2ccccc2C1
inactive: Her2 level [2] 100% | viability [3] 83% | viability [4] 95.3% | viability [5] 96.5% | differential viability (reversal) ([6]; H69AR cells + 2 uM doxorubicin) 5.38% | inhibition [7] -0.27% | inhibition [8] -3.77% | growth inhibition [9] -1.69% | growth inhibition [10] 3.79% | viability increase [11] -2.78% | viability [12] 103% | viability [13] 103% | inhibition [14] 1.33% | RAM network inhibition [15] 3%
91.1%: viability [6, 16]
96.5%: viability [6, 17]
83%: viability [1]

O=C1c2ccccc2C(Nc2ccc(-c3nc4ccccc4[nH]3)cc2)N1Cc1ccco1 (stereo not given)
90.5%: viability [1]
68.1%: viability [6, 16]
83.1%: viability [6, 17]
inactive: Her2 level [2] 102% | viability [3] 90.5% | viability [4] 65.9% | viability [5] 83.1% | differential viability (reversal) ([6]; H69AR cells + 2 uM doxorubicin) 15% | inhibition [7] 0.4% | inhibition [8] 0.5% | growth inhibition [9] -0.49% | growth inhibition [10] 4.04% | viability increase [11] -5.99% | viability [12] 59.2% | viability [13] 62.1% | inhibition [14] 2.23% | RAM network inhibition [15] 2.26%

CC(=O)Nc1cccc(NC(=O)CSc2nn3c(=O)c(C)nnc3s2)c1
90.8%: viability [6, 17]
inactive: Her2 level [2] 91% | viability [3] 100% | viability [4] 76.8% | viability [5] 90.8% | differential viability (reversal) ([6]; H69AR cells + 2 uM doxorubicin) 15.5% | inhibition [7] -5.73% | inhibition [8] -4.33% | growth inhibition [9] -3.39% | growth inhibition [10] -16% | viability increase [11] 0.35% | viability [12] 110% | viability [13] 103% | inhibition [14] 1.29% | RAM network inhibition [15] 4.27%
75.3%: viability [6, 16]
100%: viability [1]

N#CC(C(=O)Nc1ccccc1)=C1CCCCC1
inactive: Her2 level [2] 89.5% | viability [3] 99% | viability [4] 85.5% | viability [5] 109% | differential viability (reversal) ([6]; H69AR cells + 2 uM doxorubicin) 14.8% | inhibition [7] -4.67% | inhibition [8] -3.55% | growth inhibition [9] -25.1% | growth inhibition [10] -18.8% | viability increase [11] 1.71% | viability [12] 91.2% | viability [13] 102% | inhibition [14] 1.52% | RAM network inhibition [15] 4.92%
94.2%: viability [6, 16]
109%: viability [6, 17]
99%: viability [1]

CCOC(=O)C(C)Sc1nnc(Cc2cc(=O)[nH]c(=O)[nH]2)n1-c1ccc(Cl)cc1 (stereo not given)
inactive: Her2 level [2] 96.5% | viability [3] 92.5% | viability [4] 102% | viability [5] 103% | differential viability (reversal) ([6]; H69AR cells + 2 uM doxorubicin) 4.81% | inhibition [7] 1.54% | inhibition [8] 5.5% | growth inhibition [9] -16.5% | growth inhibition [10] -11.5% | viability increase [11] 0.97% | viability [12] 104% | viability [13] 105% | inhibition [14] 1.45% | RAM network inhibition [15] 5.81%
98.2%: viability [6, 16]
92.5%: viability [1]
103%: viability [6, 17]

Source: PubChem BioAssay
